According to PubChem BioAssay (EPA / NIEHS):
Values joined by “and” are separate entries in the source; they are usually repeats but may differ in a detail not shown here. Equal values may be shown once. Where a structure was tested more than once in an assay, its records may differ in their call. Active and inactive are the calls of the source. How the source made its calls: active means hit-call score of the fitted dose curve at least 0.9, where 1 is the maximum; inactive means score below 0.9.

Tests used:
[1] = read-out: Vascular endothelial growth factor receptor 2 (Homo sapiens) (UniProt P35968); assay: BSK_4H_VEGFRII: BioMAP Diversity Plus: 4H Assay for Vascular endothelial growth factor receptor 2 (VEGFR2) Biomarker Activity (AID 2283031); details: primary human endothelial cells (HUVEC); actives raise or lower the signal;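 on AC50: cell-surface VEGFR2 protein level quantified by ELISA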
Procedure, shortened: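 VEGFRII levels on human vascular endothelial primary cells were determined by ELISA at 24 hours post-dosing, with gain- or loss-of-signal fitted against DMSO controls.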

[2] = read-out: Human Leukocyte Antigen - DR isotype (HLADR), HLA-DRA (gene 3122); assay: BSK_BE3C_HLADR: BioMAP Diversity Plus: BE3C Assay for Human Leukocyte Antigen - DR isotype (HLADR) Biomarker Activity (AID 2283032); details: primary human bronchial epithelial cells; actives raise or lower the signal
Procedure, shortened: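 Chemicals are dosed onto BE3C bronchial epithelial cultures of human origin and left 24 h. HLA-DR is then measured by ELISA, and the endpoint is fitted in both directions using DMSO as the activity baseline.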

[3] = read-out: Vascular cell adhesion molecule 1 (VCAM1), VCAM1 (gene 7412); assay: BSK_4H_VCAM1: BioMAP Diversity Plus: 4H Assay for Vascular cell adhesion molecule 1 (VCAM1) Biomarker Activity (AID 2283033); details: primary human endothelial cells (HUVEC); actives raise or lower the signal
Procedure, shortened: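 Chemicals are added to primary human umbilical vein endothelial cells. After 24 h, VCAM-1 levels are measured by ELISA. Values come from bidirectional fitting referenced to DMSO.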

[4] = read-out: Interferon-gamma inducible Protein 10 (IP10), CXCL10 (gene 3627); assay: BSK_BE3C_IP10: BioMAP Diversity Plus: BE3C Assay for Interferon-gamma inducible Protein 10 (IP10) Biomarker Activity (AID 2283034); details: primary human bronchial epithelial cells; actives raise or lower the signal
Procedure, shortened: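 IP-10 quantified by ELISA serves as the endpoint. Cells: primary human bronchial epithelium, read 24 h after compound addition. Activity is derived by bidirectional fitting with DMSO as negative control.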

[5] = read-out: Monokine induced gamma interferon (MIG), CXCL9 (gene 4283); assay: BSK_BE3C_MIG: BioMAP Diversity Plus: BE3C Assay for Monokine induced gamma interferon (MIG) Biomarker Activity (AID 2283035); details: primary human bronchial epithelial cells; actives raise or lower the signal
Procedure, shortened: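 hu bronchial epithelial 1° cells, 24 h cpd; MIG by ELISA; bidirectional fit, DMSO = baseline.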

[6] = read-out: Transforming growth factor beta 1 (TGFb1), TGFB1 (gene 7040); assay: BSK_BE3C_TGFb1: BioMAP Diversity Plus: BE3C Assay for Transforming growth factor beta 1 (TGFb1) Biomarker Activity (AID 2283036); details: primary human bronchial epithelial cells; actives raise or lower the signal
Procedure, shortened: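 Bronchial epithelial primary cells are treated with test chemical, then TGF-b1 is quantified by ELISA after 24 hours. Values derive from bidirectional fitting against DMSO, with cytotoxicity checked by SRB staining in parallel cultures.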

[7] = read-out: Plasminogen activator inhibitor-1 (PAI1), SERPINE1 (gene 5054); assay: BSK_BE3C_PAI1: BioMAP Diversity Plus: BE3C Assay for Plasminogen activator inhibitor-1 (PAI1) Biomarker Activity (AID 2283037); details: primary human bronchial epithelial cells; actives raise or lower the signal
Procedure, shortened: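 Values derive from bidirectional fitting against DMSO baseline of PAI-1 levels, measured by ELISA in human bronchial epithelial cells 24 h after compound addition.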

[8] = read-out: urokinase plasminogen activator (uPA), PLAU (gene 5328); assay: BSK_BE3C_uPA: BioMAP Diversity Plus: BE3C Assay for urokinase plasminogen activator (uPA) Biomarker Activity (AID 2283038); details: primary human bronchial epithelial cells; actives raise or lower the signal
Procedure, shortened: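 Measured by ELISA: uPA from human primary bronchial epithelial cells 24 h after chemical treatment. Values derive from bidirectional curve fitting with DMSO serving as negative control. Total protein by SRB staining in parallel wells flagged overt cytotoxicity.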

[9] = read-out: Urokinase-type plasminogen activator receptor (uPAR), PLAUR (gene 5329); assay: BSK_BE3C_uPAR: BioMAP Diversity Plus: BE3C Assay for Urokinase-type plasminogen activator receptor (uPAR) Biomarker Activity (AID 2283039); details: primary human bronchial epithelial cells; actives raise or lower the signal
Procedure, shortened: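 Steps: dose human primary bronchial epithelial cells, incubate 24 h, measure uPAR by ELISA, then fit gain- or loss-of-signal response bidirectionally relative to DMSO.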

[10] = read-out: Interleukin-6 (IL6), IL6 (gene 3569); assay: BSK_CASM3C_IL6: BioMAP Diversity Plus: CASM3C Assay for Interleukin-6 (IL6) Biomarker Activity for (AID 2283040); details: primary human coronary artery smooth muscle cells; actives raise or lower the signal

Measured: AC50

O=[N+]([O-])c1cc(C(F)(F)F)ccc1Cl
inactive: all assays above

NCCNCCN
not listed: [6]
inactive: all other assays above

C=CCOC(=O)CCC1CCCCC1
not listed: [6]
inactive: all other assays above

CC(=O)[C@H]1CC[C@H]2[C@@H]3CC=C4C[C@@H](O)CC[C@]4(C)[C@H]3CC[C@]12C
not listed: [6]
inactive: all other assays above

O=C=NC1CCC(CC2CCC(N=C=O)CC2)CC1 (centres undefined)
inactive: all assays above

OC1OC[C@@H](O)[C@H](O)[C@H]1O (some centres undefined)
not listed: [6]
inactive: all other assays above

CCCCCCCCC=O
inactive: all assays above

O=C1OC2(c3cc(Br)c(O)c(Br)c3Oc3c2cc(Br)c(O)c3Br)c2c(Cl)c(Cl)c(Cl)c(Cl)c21
active: [2] 0.56 µM | [3] 4.23 µM | [4] 0.818 µM | [5] 2.49 µM | [6] 0.587 µM | [7] 0.563 µM | [8] 0.736 µM | [9] 0.84 µM
inactive: [10]

O=C1CCCCCCCCCCCCCCO1
inactive: [1] | [5]
active: [2] 20 µM | [3] 27.4 µM | [4] 12.6 µM | [6] 14.6 µM | [7] 20 µM | [8] 32.7 µM | [9] 20 µM | [10] 31.6 µM

COc1cc(C=O)ccc1OC(=O)C(C)C
not listed: [6]
inactive: all other assays above

Cc1ccc(Nc2ccc(O)c3c2C(=O)c2ccccc2C3=O)cc1
inactive: all assays above

CC(C)(COC(=O)c1ccccc1)COC(=O)c1ccccc1
active: [1] 28.4 µM | [3] 20 µM
inactive: all other assays above

Cc1ccc(O)c(C(C)(C)C)c1
active: [2] 30.5 µM | [3] 30.5 µM | [4] 36.8 µM | [5] 35 µM | [8] 31.6 µM | [9] 20 µM | [10] 10.6 µM
inactive: [1] | [6] | [7]

c1ccc2c(c1)c1cccc3ccc4cccc2c4c31
inactive: all assays above

Nc1cc([N+](=O)[O-])ccc1Cl
inactive: all assays above

CCC(=O)OCc1ccccc1
not listed: [6]
inactive: all other assays above

CC(C)Oc1ccccc1O
inactive: all assays above

OC[C@H]1O[C@H](O[C@]2(CCl)O[C@H](CCl)[C@@H](O)[C@@H]2O)[C@H](O)[C@@H](O)[C@H]1Cl
not listed: [6]
inactive: all other assays above

Cc1cc(C2(c3cc(C)c(O)cc3C)OS(=O)(=O)c3ccccc32)c(C)cc1O
not listed: [6]
inactive: all other assays above

Nc1cc([N+](=O)[O-])ccc1O
inactive: [1] | [2] | [3] | [4] | [5] | [7] | [8] | [9] | [10]
active: [7] 11.8 µM

c1ccc2sc(SN(C3CCCCC3)C3CCCCC3)nc2c1
active: [1] 5.07 µM | [3] 5.45 µM | [4] 2.67 µM
inactive: all other assays above

C[C@H]1C[C@@H]2[C@H]([C@@H](O)C[C@@]3(C)[C@H]2CC[C@]3(O)C(=O)CO)[C@@]2(C)C=CC(=O)C=C12
active: [10] 352 nM and 321 nM
not listed: [6]
inactive: all other assays above

CC1CCC(C(C)CS)CC1S (centres undefined)
inactive: [1] | [6] | [7] | [8]
active: [2] 20 µM | [3] 29.1 µM | [4] 30.7 µM | [5] 35.4 µM | [9] 20 µM | [10] 33.5 µM

CC(=O)OCCC(C)CC(C)(C)C (centres undefined)
not listed: [6]
inactive: all other assays above

O=P(c1ccccc1)(c1ccccc1)c1ccccc1
inactive: all assays above

BrC1CCC(Br)C(Br)CCC(Br)C(Br)CCC1Br (centres undefined)
active: [1] 2.62 µM | [2] 1.49 µM | [3] 2.95 µM | [4] 1.55 µM
inactive: all other assays above
